Results taken from PubChem BioAssay (NCATS).
Results filed as inconclusive are left out. Where a call stands in place of a potency, no number is given. Unmarked numbers belong to inactive results. The source made the active and inactive calls. Calls come from the whole dose curve; as a rule, active = well fitted cell-killing curve with a large enough effect; inconclusive = small, poorly fitted or top-dose-only effect, or effect the other way; inactive = no such curve, though single readings can be large or run the other way.

Tests used:
[1] = Quantitative High-Throughput drug screen in 47 multiple myeloma cell lines against the NCATS MIPE library collection: MM1R_ATCC cell viability assay (AID 1918981); note: nearly all actives have a fitted effect of over 35% in size; note: potency is the fitted concentration of half-maximal effect
Outline: (§1)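 Readout: median RLU from CellTiter-Glo after 5 min at room temperature. Preceding step was 48 h drug treatment of 500 cells/well at 37 °C, 5% CO2, with DMSO-only and media-only control wells.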

[2] = Quantitative High-Throughput drug screen in 47 multiple myeloma cell lines against the NCATS MIPE library collection: LP1_DSMZ cell viability assay (AID 1918982); note: nearly all actives have a fitted effect of over 35% in size; note: potency is the fitted concentration of half-maximal effect
Outline: as §1

[3] = Quantitative High-Throughput drug screen in 47 multiple myeloma cell lines against the NCATS MIPE library collection: KMS28PE_JCRB cell viability assay (AID 1918983); note: nearly all actives have a fitted effect of over 35% in size
Outline: as §1

[4] = Quantitative High-Throughput drug screen in 47 multiple myeloma cell lines against the NCATS MIPE library collection: L363_DSMZ cell viability assay (AID 1918984); conditions: L363 myeloma viability, CellTiter-Glo ATP luminescence, 48 h; viability (% of control): at 45.8 µM (top of the series); note: nearly all actives have a fitted effect of over 40% in size; note: potency is the fitted concentration of half-maximal effect
Outline: as §1

[5] = Quantitative High-Throughput drug screen in 47 multiple myeloma cell lines against the NCATS MIPE library collection: XG6_PLB cell viability assay (AID 1919865); note: nearly all actives have a fitted effect of over 40% in size; note: potency is the fitted concentration of half-maximal effect
Outline: as §1

[6] = Quantitative High-Throughput drug screen in 47 multiple myeloma cell lines against the NCATS MIPE library collection: XG1_PLB cell viability assay (AID 1919866); note: nearly all actives have a fitted effect of over 35% in size; note: potency is the fitted concentration of half-maximal effect
Outline: as §1

[7] = Quantitative High-Throughput drug screen in 47 multiple myeloma cell lines against the NCATS MIPE library collection: PCM6_Riken cell viability assay (AID 1919870); note: nearly all actives have a fitted effect of over 30% in size; note: potency is the fitted concentration of half-maximal effect
Outline: as §1

[8] = Quantitative High-Throughput drug screen in 47 multiple myeloma cell lines against the NCATS MIPE library collection: RPMI8226_ATCC cell viability assay (AID 1919871); note: nearly all actives have a fitted effect of over 30% in size; note: potency is the fitted concentration of half-maximal effect
Outline: as §1

[9] = Quantitative High-Throughput drug screen in 47 multiple myeloma cell lines against the NCATS MIPE library collection: OPM2_DSMZ cell viability assay (AID 1919872); note: nearly all actives have a fitted effect of over 30% in size; note: potency is the fitted concentration of half-maximal effect
Outline: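 Relative luminescence from CellTiter-Glo served as the viability signal, referenced to DMSO-treated (100%) and cell-free medium (0%) controls. Treatment lasted 48 hours at 37C with 500 cells per well.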

[10] = Quantitative High-Throughput drug screen in 47 multiple myeloma cell lines against the NCATS MIPE library collection: KMS11_JCRBsus cell viability assay (AID 1919873); note: nearly all actives have a fitted effect of over 50% in size; note: potency is the fitted concentration of half-maximal effect
Outline: as §1

[11] = Quantitative High-Throughput drug screen in 47 multiple myeloma cell lines against the NCATS MIPE library collection: KMS28BM_JCRB cell viability assay (AID 1919874); note: nearly all actives have a fitted effect of over 35% in size; note: potency is the fitted concentration of half-maximal effect
Outline: as §1

[12] = Quantitative High-Throughput drug screen in 47 multiple myeloma cell lines against the NCATS MIPE library collection: OCIMY7_PLB cell viability assay (AID 1918987); conditions: OCI-MY7 myeloma viability, CellTiter-Glo ATP, 48 h; viability (% of DMSO): at 45.8 µM (top of the series); note: nearly all actives have a fitted effect of over 65% in size; note: potency is the fitted concentration of half-maximal effect
Outline: as §1

[13] = Quantitative High-Throughput drug screen in 47 multiple myeloma cell lines against the NCATS MIPE library collection: OPM1_PLB cell viability assay (AID 1918989); note: nearly all actives have a fitted effect of over 40% in size; note: potency is the fitted concentration of half-maximal effect
Outline: as §1

[14] = Quantitative High-Throughput drug screen in 47 multiple myeloma cell lines against the NCATS MIPE library collection: SKMM1_PLB cell viability assay (AID 1919863); conditions: SKMM1 myeloma viability, CellTiter-Glo ATP, 48 h; viability: stronger effect = lower value; note: nearly all actives have a fitted effect of over 35% in size
Outline: as §1

[15] = Quantitative High-Throughput drug screen in 47 multiple myeloma cell lines against the NCATS MIPE library collection: VP6_DJ cell viability assay (AID 1919867); note: potency is the fitted concentration of half-maximal effect; nearly all actives have a fitted effect of over 40% in size
Outline: as §1

[16] = Quantitative High-Throughput drug screen in 47 multiple myeloma cell lines against the NCATS MIPE library collection: UTMC2_PLB cell viability assay (AID 1919868); conditions: CellTiter-Glo ATP luminescence, 48 h; viability (% of DMSO control): at 45.8 µM (top of the series); note: nearly all actives have a fitted effect of over 55% in size; note: potency is the fitted concentration of half-maximal effect
Outline: as §1

[17] = Quantitative High-Throughput drug screen in 47 multiple myeloma cell lines against the NCATS MIPE library collection: PE2_PLB cell viability assay (AID 1919869); note: nearly all actives have a fitted effect of over 35% in size; note: potency is the fitted concentration of half-maximal effect
Outline: as §1

[18] = Quantitative High-Throughput drug screen in 47 multiple myeloma cell lines against the NCATS MIPE library collection: KMS34_JCRB cell viability assay (AID 1918985); note: nearly all actives have a fitted effect of over 40% in size
Outline: as §1

[19] = Quantitative High-Throughput drug screen in 47 multiple myeloma cell lines against the NCATS MIPE library collection: OCIMY5_PLB cell viability assay (AID 1918988); note: nearly all actives have a fitted effect of over 65% in size; note: potency is the fitted concentration of half-maximal effect
Outline: as §1

[20] = Quantitative High-Throughput drug screen in 47 multiple myeloma cell lines against the NCATS MIPE library collection: U266_ATCC cell viability assay (AID 1919864); note: nearly all actives have a fitted effect of over 35% in size; note: potency is the fitted concentration of half-maximal effect
Outline: as §1

Structure (SMILES) | Potency [1] | Potency [2] | Potency [3] | Potency [4] | Potency [5] | Potency [6] | Potency [7] | Potency [8] | Potency [9] | Potency [10] | Potency [11] | Potency [12] | Potency [13] | viability [14] [%] | Potency [15] | Potency [16] | Potency [17] | Potency [18] | Potency [19] | Potency [20]
CCCCC[C@H](O)C=C[C@H]1[C@H](O)CC(=O)[C@H]1CCCCCCC(=O)O | inactive | inactive | inactive | inactive | inactive | inactive | inactive | 0.105 µM (active) | inactive | inactive | inactive | – | – | – | – | – | – | – | – | –
C[C@H](CCC(=O)O)[C@H]1CC[C@H]2[C@H]3[C@@H](CC[C@]12C)[C@@]1(C)CC[C@@H](O)C[C@H]1C[C@@H]3O | inactive | 16.6 µM (active) | – | inactive | – | – | – | – | 6.62 µM (active) | inactive | – | inactive | inactive | 120 | 20.9 µM (active) | inactive | inactive | – | – | –
CC(C)[C@H](O)C(=O)N[C@@H](C)C(=O)N[C@@H]1C(=O)N(C)CCc2ccccc21 | inactive | inactive | – | inactive | 26.4 µM (active) | – | 26.4 µM (active) | inactive | inactive | 0.332 µM (active) | inactive | – | inactive | – | – | – | inactive | inactive | inactive | inactive
O=C(O)C1=CC(O)C(O)[C@H](O)C1 (stereo not given in full) | inactive | inactive | – | – | inactive | inactive | – | inactive | inactive | inactive | inactive | – | inactive | 118 | – | – | inactive | inactive | – | inactive
CC(C)CNc1ccnc(NCc2csc(-c3ccccc3)n2)n1 | 18.7 µM (active) | 11.8 µM (active) | – | 1.87 µM (active) | 16.6 µM (active) | 16.6 µM (active) | 14.8 µM (active) | – | – | 13.2 µM (active) | 16.6 µM (active) | 16.6 µM (active) | 11.8 µM (active) | – | 5.26 µM (active) | 10.5 µM (active) | 18.7 µM (active) | – | 14.8 µM (active) | 20.9 µM (active)
Cn1cc(-c2ccc3nnc(Sc4ccc5ncccc5c4)n3n2)cn1 | 23.5 µM (active) | 0.001 µM (active) | – | – | 26.4 µM (active) | 26.4 µM (active) | – | – | inactive | inactive | – | inactive | inactive | – | 18.7 µM (active) | – | – | – | 13.2 µM (active) | –
CCOC(=O)[C@H]1O[C@H]1C(=O)N[C@@H](CC(C)C)C(=O)NCCC(C)C | inactive | inactive | – | – | 6.62 µM (active) | – | 5.9 µM (active) | – | inactive | inactive | inactive | inactive | – | – | – | – | inactive | – | 29.6 µM (active) | 10.5 µM (active)
